# Laboratory results taken from ChEMBL document CHEMBL4513216, “Probing the Open Global Health Chemical Diversity Library for Multistage-Active Starting Points for Next-Generation Antimalarials” (ACS Infect Dis, 2020).
# Screen size: about 69,000 compounds; about 8,600 (12%) showed an effect of 50% or more. The sample as a whole holds a higher share of strong results than the screen did.
# Test system: Plasmodium berghei
# Test: Screen against P. berghei liver stage (PbLuc), transformed with Luciferase, at 10uM
# Format: functional, HepG2
# Settings: tested at 10 uM
row,SMILES,INHIBITION [%]
1,CN(CCNC(=O)N1CCN(Cc2ccon2)CC1)C1CCCC1,-6.02
2,CCCNC(=O)NC(=O)CN1CCN(Cc2nccn2CC)CC1,5.308
3,CCC(CN1CCOCC1)n1cncc1-c1ccc2c(c1)CCN2CC (centres undefined),61.9
4,CC(=O)N1CCC(c2nc3ccc(NC4CCC4)cn3n2)CC1,9.51
5,COc1cc(C2SCC(=O)Nc3n[nH]cc32)cc(OC)c1O (centres undefined),60.7
6,CCCc1noc(CCC(=O)N2CCCCC2Cn2cc(C)cn2)n1 (centres undefined),28.3
7,CCN(CCCNCc1c(C)nn(C)c1N(C)C)S(C)(=O)=O,0.58
8,O=C(c1cc(C2CC2)on1)N1C[C@@H]2COC[C@]2(COc2cccnc2)C1,72
9,Cc1nnc2n1CCN(Cc1ncc(-c3ccc(F)cc3)o1)C2,46.1
10,O=C(NCCNc1ncccn1)C1CCN(C(=O)N2CCCC2)CC1,-33.9
11,O=C(NC1CC1)c1ccnc(N2CCOC(c3ccc(Cl)cc3)C2)c1 (centres undefined),67.7
12,CCc1cc(C(=O)N2CCC(O)(Cn3ccc4ccncc43)CC2)no1,-0.902
13,Cc1nc(N)cc(C2CCN2CCOc2ccccc2)n1 (centres undefined),-0.232
14,O=C(NC[C@H]1OC[C@@H](NC2COC2)[C@@H]1O)Nc1ccccc1,12.4
15,CN1CCN(C(=O)c2nnc3ccc(Cl)cc3n2)CC1,1.04
16,CCc1nnc(NC(=O)CCN2CC=C(c3cnn(C)c3)CC2)s1,60.2
17,CC(C)OCCOCc1cccc(NC(=O)NCc2cnn(C)c2)c1,50.4
18,COCc1nn(C)c2c1CCN(Cc1cnn(C)c1)C2,-17.1
19,Cc1cnn(C2CCCN(C(=O)c3cc(C4CC4)on3)C2)c1 (centres undefined),59
20,CCc1ccc(NC(=O)N2C[C@@H]3C[C@H](C(=O)NC4CCC4)[C@H](C2)O3)cc1,-50
21,CN1Cc2ccccc2CC2(CCN(C(=O)[C@H]3CCCO3)CC2)C1=O,59.3
22,CCn1cc(NC(=O)c2cc(C)nc(N3CCOCC3)n2)cn1,15.35
23,CN1CCN(C(=O)[C@H]2C[C@@H]3CN(c4ncc(F)cn4)C[C@@H]3N2C)CC1,-1.15
24,c1cnc(N2CCCC3(CN(CC4CCOCC4)CCO3)C2)cn1 (centres undefined),-36
25,Cn1ncc2c(N3CCN4CCCCC4C3)nc(C3CCCC3)nc21 (centres undefined),-24.8
26,Cc1n[nH]c(C)c1CNCC(O)c1cccc(Cl)c1 (centres undefined),46

row,SMILES,INHIBITION [%]
1,CC(C)(C)OC(=O)NC(C)(C(N)=O)c1cccc(Cl)c1 (centres undefined),65.6
2,CN1CCN(Cc2c(Cl)ccc(O)c2Cl)CC1C(=O)O (centres undefined),-27.6
3,N#Cc1ccc(OC[C@]23COC[C@H]2CN(c2ncccn2)C3)nc1,-7.29
4,CCOc1cc(F)ccc1NC(=O)N(C)Cc1cnn(C)c1,4.71
5,CC(=O)N1CCCN(CC(C)(O)c2cccc(C(F)(F)F)c2)CC1 (centres undefined),64.5
6,Cn1cnc2c1CCN(CCCS(=O)(=O)c1ccccc1)C2,-1.14
7,CN(c1ccc(C(C)(C)C)cc1)S(=O)(=O)c1cc(C(=O)O)cs1,20.6
8,Cc1cc(CNc2ccccc2N2CCCCC2)no1,28.6
9,CCn1nccc1CNC(=O)NC1CCCCC1,26.8
10,COc1cc(Cl)ccc1C(=O)NCC(=O)Nc1nccs1,-176
11,O=C(CCc1nc2cccnc2[nH]1)Nc1ccc2c(c1)OCC(=O)N2,17.1
12,CCC(C)(C)n1nnnc1C(c1cccs1)N1CCc2ccccc2C1 (centres undefined),51.4
13,Cc1ccc(CNC(=O)c2nc3c(n2C)CCN(c2ncccn2)C3)o1,48.4
14,CC(C)c1nnc(NC(=O)CCc2cc(F)ccc2F)[nH]1,53.3
15,COCC1CN(S(=O)(=O)N(C)C)Cc2cnn(CC3CCCC3)c21 (centres undefined),-17.1
16,Cc1ccc(CNCC2CCCn3ccnc32)s1 (centres undefined),43.7
17,CN(Cc1ccc2c(c1)OCCO2)Cc1nc2c(cnn2C)c(=O)[nH]1,59.4
18,O=C(C1CC1)N1CCC2(CCN2Cc2ccc(F)cc2)C1 (centres undefined),9.97
19,Cc1ccsc1C(CNC(=O)c1cc(=O)[nH]c(=O)[nH]1)N(C)C (centres undefined),-27.5
20,CN1CCN(C[C@@H]2OC[C@H]3CN(Cc4ccsc4)CC[C@H]32)CC1,-13.3
21,O=C(Cc1csc(-c2nnc[nH]2)n1)N1CCCC1Cn1cccn1 (centres undefined),39.5
22,Cn1ccnc1C1(O)CCCN(Cc2ccncc2)CC1 (centres undefined),7.36
23,Cc1nc(CNC(=O)N(C)Cc2cnn(C)c2)cs1,15.05
24,CCN(CC1CCOC1)C(=O)c1cnc2onc(C)c2c1 (centres undefined),34.15
25,Cc1ccc2cc(C(=O)N3CCCC3Cn3cccn3)[nH]c2c1 (centres undefined),-167
26,CNc1ccc(CC2CCCN(C(=O)c3cccc(C)n3)C2)nn1 (centres undefined),45.6

row,SMILES,INHIBITION [%]
1,CCn1cc(Cn2cc(Cl)c(N)n2)c(C)n1,-18.8
2,CC(=O)N1CCCC(Cc2nccn2C)C1 (centres undefined),5.56
3,O=C(CC1=CCCCC1)N1CCC(Cn2cc(CCO)nn2)CC1,58.5
4,CC(=O)N1CCCN(C(=O)NCCOc2ccc3c(c2)OCO3)CC1,-31.8
5,Cc1ccn2ncc(C(=O)N3CCCC(n4cccn4)C3)c2n1 (centres undefined),50.5
6,CCn1c(SCC(=O)N2CCCC2)nc2cc(C)[nH]c2c1=O,40
7,CNC(=O)[C@@H](c1ccccc1)N1CCC[C@H]1C(=O)NC1CCCCC1,30.9
8,Cc1nc(CN2CCN(C(=O)Cc3cccc(Cl)c3)CC2)no1,-2.04
9,Cc1ccc(N2CC[C@H]3[C@@H]2CCC(=O)N3CCN2CCOCC2)nn1,18.7
10,NCC1CCC(C(NC(=O)C2CC2)c2ccccn2)CC1 (centres undefined),29.3
11,COC(=O)C(C)(C)NC(=O)C1CC(=O)N(C)C1 (centres undefined),35.1
12,CSc1ccccc1NC(=O)C1CN(C(=O)c2ccc3c(c2)OCO3)C1,12.7
13,Cc1occc1CNC(=O)C1(C)CCCN1C(=O)c1ccccc1 (centres undefined),28.7
14,CC(=O)N1CCC(NC(=O)Cc2nc3nc(C)cc(C)n3n2)CC1,4.25
15,COc1ncccc1CN1CCn2c(Cn3cncn3)cnc2C1,7.96
16,CCC(CO)N(Cc1cccs1)C(=O)Cc1ccc(O)cc1 (centres undefined),71.1
17,CCn1nc(C)c2nc(C)nc(N(C)Cc3ccco3)c21,43.3
18,CNC(=O)[C@@]12CCO[C@@H]1CCN(S(=O)(=O)c1ccccc1)C2,42.7
19,Cc1cc(COc2ccc(OC3CCCCNC3=O)cc2)on1 (centres undefined),-26.1
20,COC(=O)c1cccn1C1CCN(Cc2cccc(C(N)=O)c2)CC1,45.1
21,O=C1CCC2(CCCN(c3ncc(F)cn3)CC2)N1Cc1ccccc1 (centres undefined),-2.17
22,COCCNC(=O)c1cc(C(C)C)nc(N2CCCC2)n1,16.8
23,O=c1[nH]c2ncccc2n1C1CCCCC1,1.41
24,Cc1ccc(N2CC[C@H]3OCC[C@@]3(C(=O)N3CCCO3)C2)nn1,25.3
25,CN(Cc1cccnc1)Cc1cncc2c1CCN(Cc1ccoc1)C2,28.5
26,CC(NC(=O)NCCCN1CCc2ccccc2C1)c1nncn1C (centres undefined),-120

row,SMILES,INHIBITION [%]
1,O=C(C1CC=CC1)N1CC[C@@H]2O[C@H](COCC3CCOCC3)CC[C@@H]21,21.6
2,COc1cccc2sc(N3CCN(C(=O)c4cc(C)on4)CC3)nc12,17.1
3,CCC(CNC(=O)CNC(C)=O)Oc1cccc(F)c1 (centres undefined),51.7
4,COc1cc(CN2CCCC2)ccc1Oc1ccc2c(c1)CC(CN)O2 (centres undefined),69
5,NC(=O)CCN(C(=O)c1cccc2c1OCO2)c1ccccc1,51.5
6,O=S(=O)(CC1CCOCC1)NCc1ccnc(O)c1,2.82
7,COc1ccccc1N1CC(NC(=O)Cn2cc(C)nn2)CC1=O (centres undefined),-71.7
8,CN(C)C(=O)CN1CCC2(CCN(C(=O)N(C)C)CC2)C1=O,-19.6
9,CCc1cnc(CN(C)C(=O)NC2CCN(CC3CC3)C2)s1 (centres undefined),39.2
10,CS(=O)(=O)NCC1CCCN(C(=O)c2ccco2)C1 (centres undefined),-14.6
11,CN1CC[C@]2(CN(CC3CCOCC3)C[C@H]2c2ccccc2)C1=O,43.4
12,Cc1noc(-c2ccc(N(C)Cc3ccncc3C)nc2)n1,-3.58
13,O=C(C1CC1)N1CCC(c2nc(O)c3c(n2)CN(C2CCCC2)CC3)C1 (centres undefined),5.11
14,CC(C)(C)c1n[nH]c(C2CN(C(=O)c3cc(Cl)c[nH]3)CCO2)n1 (centres undefined),19.7
15,O=C(Cc1ccsc1)N1CCc2ncc(Cn3cccn3)n2CC1,42.7
16,O=C1CCCN1Cc1nnc(SCc2ccc3c(c2)CCC3)o1,13.2
17,Cc1ccc(OCCC(=O)NC2CCc3nccn3C2)cc1 (centres undefined),22.1
18,O=C(O)c1c[nH]c2cc(NS(=O)(=O)c3ccc(Cl)cc3F)ccc12,-2.19
19,COc1ccc(CN2CC[C@H](NC(C)=O)[C@@H](O)CC2)c(OC)c1,35.3
20,c1cnc(NCc2cncc3c2CCN(Cc2ccsc2)C3)nc1,60.2
21,CS(=O)(=O)N1CCC2(CC1)COC(COc1ccccn1)C2 (centres undefined),-27.9
22,COc1cc(CN(C)C(=O)Nc2cc(C)on2)ccc1SC,40.1
23,Cc1nc([C@H]2C[C@@H]3CCN(Cc4ccc5c(c4)OCO5)C[C@H]3O2)no1,59.3
24,O=C(c1ccncc1)N1C[C@H]2CC[C@@H](C1)N(C(=O)C1CCCC1)C2,-3.48
25,COc1ccc(Cl)cc1C(=O)NC(CC(=O)O)c1cccs1 (centres undefined),29.7
26,Cc1nn(C)c2nc(N3CCNC(=O)C3Cc3ccccc3)sc12 (centres undefined),32.3
